# Test results from PubChem BioAssay (NCATS).
# Records with an inconclusive call do not appear. Calls of active or inactive are those of the source. Unless noted, calls come from the whole dose curve; as a rule, active = well fitted curve in the direction sought with a large enough effect; inconclusive = small, poorly fitted or top-dose-only effect, or another doubt; inactive = no such curve, though single readings can be large; an effect the other way counts as inactive or inconclusive.
# Tests used:
# [1] = AP1 Signaling Pathway (AID 357; active = well fitted curve in either direction with a large enough effect, not every such curve was filed as active; note: % is set by controls: 0 for no effect and ±100 for the full control effect); settings: ME-180 AP-1-bla reporter, EGF-induced, beta-lactamase ratio, 5 h; at 7.69 µM (top of the series) unless noted
# How it was run: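 Modulation of EGF-driven AP-1 transcription was assessed with a beta-lactamase reporter in ME-180 cells. Compound and EC50 EGF were co-incubated 5 hours at 37 °C before 2.5-hour CCF4 loading at room temperature and dual-emission reading.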
# [2] = target: Cytochrome P450 1A2 (Homo sapiens) (UniProt P05177); experiment: p450-cyp1a2 (AID 410; calls by dose curve; note: potency is the fitted concentration of half-maximal effect;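 for activity change, negative = inhibition: -100% = full effect of reference inhibitor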)
# How it was run: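 Luminescent demethylation readout: Luciferin-ME (100uM, equal to Km) turned over by 20nM CYP1A2 for 60 min at room temperature after NADPH regeneration addition, following 10 min compound preincubation. Normalization used 57 uM furafylline as full inhibition.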
# [3] = NFAT Signaling Pathway (AID 444; active = well fitted curve in either direction with a large enough effect, not every such curve was filed as active;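 note: carbachol stimulus at about its EC50 of 1 µM final; % is set by controls: 0 for no effect and ±100 for the full control effect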); settings: Jurkat NFAT-bla M1, carbachol, beta-lactamase ratio, 5 h; at 7.69 µM (top of the series) unless noted
# How it was run: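 Jurkat cells carrying an NFAT-driven β-lactamase reporter and co-transfected muscarinic M1 receptor were treated with compound plus carbachol (1 uM final, an EC50 level) for 5 h at 37 °C. CCF4 loading followed for 1 h at RT; 460/530 nm ratio gave %activity.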
# [4] = Stat Signaling Pathway (AID 446; active = well fitted curve in either direction with a large enough effect, not every such curve was filed as active;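 note: ME-180 cervical cancer cells given 40 pM IL-6 alongside compound; SIE-controlled beta-lactamase reporter measured as 460/530 nm FRET emission ratio; % is set by controls: 0 for no effect and ±100 for the full control effect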); settings: ME-180 (cervical carcinoma) SIE beta-lactamase reporter, IL-6 stimulated, 5 h; at 7.69 µM (top of the series) unless noted
# How it was run: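 Overnight-plated ME-180 cells bearing a STAT Inducible Element beta-lactamase reporter; 5 h co-exposure to compound and 40 pM IL-6; values normalized to 300 pM IL-6 and 125 nM JAK inhibitor controls.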
# [5] = target: Glucocorticoid receptor (Homo sapiens) (UniProt P04150); experiment: GR-GFP Redistribution (AID 450;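 active = compounds whose dose series gives a full or clear partial fitted curve of increased nuclear translocation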; note: potency is the fitted concentration of half-maximal effect); settings: U2OS GR-GFP nuclear translocation, laser cytometry, 2 h
# [6] = target: Glucocorticoid receptor (Homo sapiens) (UniProt P04150); experiment: GR-EFC Redistribution (AID 451; calls by dose curve; note: potency is the fitted concentration of half-maximal effect); settings: CHO-K1 GR-EFC translocation, beta-gal luminescence, 2 h
# How it was run: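 CHO-K1 cells stably expressing nuclear-localized β-gal enzyme acceptor and GR fused C-terminally to the enzyme donor fragment; ligand-driven nuclear translocation restores β-gal by complementation. Compounds titrated up to 46 uM final, 2 h at 37 °C; luminescence read.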
# [7] = target: Mitogen-activated protein kinase 10 (Mus musculus) (UniProt Q61831); experiment: JNK3 AlphaScreen Assay (AID 530; active = well fitted curve in either direction with a large enough effect, not every such curve was filed as active;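 note: kinase came from lysate of stimulated human HepG2 cells; signal reports phosphorylation of biotinylated GST-cJun 1-79 at Ser73 with 10 µM ATP; % is set by controls: 0 for no effect and ±100 for the full control effect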)
# How it was run: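 Phosphorylation of biotinylated GST-cJun(1-79) at Ser73 is measured by AlphaScreen proximity luminescence. Enzyme is JNK3 in HepG2 lysates activated with interleukin-1beta and tumor necrosis factor alpha; ATP is 10 uM final.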
# [8] = target: Cytochrome P450 3A4 (Homo sapiens) (UniProt P08684); experiment: qHTS Assay for Inhibitors and Substrates of Cytochrome P450 3A4 (AID 884); note: potency is the fitted concentration of half-maximal effect; nearly all actives have a fitted effect of over 50% in size
# How it was run: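 Luminescent readout of luciferin produced by CYP3A4 (20 nM) dealkylation of Luciferin-PPXE, 25 uM (its KM). NADPH-driven reaction ran 60 min at RT after 10 min compound preincubation; data scaled to 57 uM ketoconazole as 100% inhibition.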
# [9] = target: Cytochrome P450 3A4 (Homo sapiens) (UniProt P08684); experiment: qHTS Assay for Activators of Cytochrome P450 3A4 (AID 885); note: nearly all actives have a fitted effect of over 65% in size
# How it was run: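 Using 20nM recombinant human CYP3A4 in potassium phosphate (200mM), substrate Luciferin-PPXE at 25uM, luminescent luciferin detection followed a 60-min RT NADPH reaction; data scaled to 57 uM ketoconazole.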
# [10] = Confirmation and Secondary Assay for Modulators of Hemoglobin Beta Chain Splicing at IVS2 654 locus (AID 910);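 note: per-well total GFP intensity by laser scanning cytometry after 2-day treatment; % of control where 0% means no effect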
# How it was run: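 HeLa cells stably carrying EGFP interrupted by mutant beta-globin IVS2-654 intron (CMV-driven) were treated with compound for 2 days at 37C; corrected splicing was scored as total peak GFP intensity per well (488 nm excitation, 500-520 nm emission).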
# [11] = Confirmation and Secondary Assay for Modulators of Hemoglobin Beta Chain Splicing at IVS2 705 locus (AID 930);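 note: HeLa cells stably expressing the EGFP-705 splicing reporter; GFP fluorescence per well restored by corrected splicing of the IVS2-705 intron in EGFP; % of control where 0% means no effect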
# How it was run: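 Assay measures total GFP intensity per well in HeLa EGFP-705 cells after 2 days with compound; mis-splicing normally truncates EGFP, so fluorescence indicates corrected splicing.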
# [12] = qHTS Assay for Lipid Storage Modulators (AID 1519; calls by dose curve); settings: Drosophila S3 cells, BODIPY lipid droplet/cell ratio, laser cytometry, cells loaded with oleic acid; for activity change, negative = inhibition: at 57.5 µM (top of the series)
# How it was run: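 Cells seeded at 5,000 per well were treated with compounds over a concentration series and loaded with oleic acid (400 uM, as added). Lipid droplet fluorescence (488 nm excitation, 500-530 nm channel) was read by laser-scanning cytometry and normalized to 20 uM Triacsin C.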
# [13] = target: Ubiquitin carboxyl-terminal hydrolase 1 (Homo sapiens) (UniProt O94782); experiment: Inhibitors of USP1/UAF1: Pilot qHTS (AID 504865); note: nearly all actives have a fitted effect of over 35% in size; note: potency is the fitted concentration of half-maximal effect
# How it was run: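 In 50mM HEPES pH 7.8 containing 0.5mM EDTA, 1mM TCEP, 0.1 mg/ml BSA and 0.01% Tween-20, 1nM USP1/UAF1 is exposed to compound for 15 min, then Ub-Rho (150nM final) is added and fluorescence is read over time.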
# [14] = Primary qHTS for small molecule stabilizers of the endoplasmic reticulum resident proteome: Secreted ER Calcium Modulated Protein (SERCaMP) assay (AID 1508630); note: % is set by controls: 0 for no effect and ±100 for the full control effect
# How it was run: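 The SH-SY5Y reporter protocol was run at 3 concentrations up to 38.3 uM (primary) or 11 concentrations (follow-up): 16 h compound, 100 nM thapsigargin for 4 h, then extracellular luciferase luminescence.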
# [15] = target: Lysosomal acid glucosylceramidase (Homo sapiens) (UniProt P04062); experiment: Glucocerebrosidase-p2 (AID 348; in the data active = potency below about 10 µM; note: potency is the fitted concentration of half-maximal effect); settings: purified GBA, blue fluorogenic substrate, 40 min
# How it was run: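 Normal human glucocerebrosidase (0.2 nM) with blue fluorogenic substrate (80 uM final) in citrate/phosphate pH 5.9 with 10mM sodium taurocholate, 0.01% tween-20; 40 min RT, NaOH/glycine stop; fluorescence Ex 365/Em 440; AC50 from a titration from 0.6 nM upwards.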
# [16] = target: 3',5'-cyclic-AMP phosphodiesterase 4B (Homo sapiens) (UniProt Q07343); experiment: qHTS Assay for Inhibitors of PDE-IV (AID 607; active = well fitted activation curve with a large enough effect in the main read-out, with a control signal flat, not every such curve was filed as active; note: % of control where 0% means no effect)
# How it was run: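 Live HEK293 cells with a modified cyclic nucleotide-gated (CNG) channel report intracellular cAMP via membrane-potential dye fluorescence (ex 535/em 590 nm). Endogenous PDE-IV was targeted. Compounds were tested at up to 22.9 uM final; RO 20-1724 100 uM served as control.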
# [17] = target: Cytochrome P450 2C19 (Homo sapiens) (UniProt P33261); experiment: qHTS Assay for Inhibitors and Substrates of Cytochrome P450 2C19 (AID 899); note: potency is the fitted concentration of half-maximal effect; nearly all actives have a fitted effect of over 60% in size
# How it was run: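 In 50mM KPO4, the reaction held 5nM enzyme and KM-level (10uM) Luciferin-H EGE; it ran 60 min at 37C after NADPH regeneration and a 10 min compound preincubation. Luminescence values were scaled to 57uM ketoconazole as complete inhibition.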
# [18] = target: Cytochrome P450 2C9 (Homo sapiens) (UniProt P11712); experiment: qHTS Assay for Inhibitors and Substrates of Cytochrome P450 2C9 (AID 883); note: % is set by controls: 0 for no effect and ±100 for the full control effect; nearly all actives have a fitted effect of over 60% in size
# How it was run: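 CYP2C9 deoxyluciferin hydroxylation, 37C, 60 min with NADPH regeneration; 10nM enzyme, 100uM Luciferin-H (KM). Glo detection reagent stopped reaction; luminescence normalized to sulphaphenazole (57uM) full inhibition.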
# [19] = target: Cytochrome P450 2D6 (Homo sapiens) (UniProt P10635); experiment: qHTS Assay for Inhibitors and Substrates of Cytochrome P450 2D6 (AID 891); note: potency is the fitted concentration of half-maximal effect; nearly all actives have a fitted effect of over 60% in size
# How it was run: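 Luminescent read-out of luciferin formed by 5 nM human CYP2D6 demethylating 30 uM Luciferin-ME EGE (Km level) over 60 min at room temperature after NADPH regeneration addition. Data normalized to full inhibition by 1.43 uM quinidine.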
# [20] = measured here: cell count channel max response
# [21] = measured here: lipid channel max response
# Sequence of 3',5'-cyclic-AMP phosphodiesterase 4B (Homo sapiens) (Q07343 whole entry, looked up): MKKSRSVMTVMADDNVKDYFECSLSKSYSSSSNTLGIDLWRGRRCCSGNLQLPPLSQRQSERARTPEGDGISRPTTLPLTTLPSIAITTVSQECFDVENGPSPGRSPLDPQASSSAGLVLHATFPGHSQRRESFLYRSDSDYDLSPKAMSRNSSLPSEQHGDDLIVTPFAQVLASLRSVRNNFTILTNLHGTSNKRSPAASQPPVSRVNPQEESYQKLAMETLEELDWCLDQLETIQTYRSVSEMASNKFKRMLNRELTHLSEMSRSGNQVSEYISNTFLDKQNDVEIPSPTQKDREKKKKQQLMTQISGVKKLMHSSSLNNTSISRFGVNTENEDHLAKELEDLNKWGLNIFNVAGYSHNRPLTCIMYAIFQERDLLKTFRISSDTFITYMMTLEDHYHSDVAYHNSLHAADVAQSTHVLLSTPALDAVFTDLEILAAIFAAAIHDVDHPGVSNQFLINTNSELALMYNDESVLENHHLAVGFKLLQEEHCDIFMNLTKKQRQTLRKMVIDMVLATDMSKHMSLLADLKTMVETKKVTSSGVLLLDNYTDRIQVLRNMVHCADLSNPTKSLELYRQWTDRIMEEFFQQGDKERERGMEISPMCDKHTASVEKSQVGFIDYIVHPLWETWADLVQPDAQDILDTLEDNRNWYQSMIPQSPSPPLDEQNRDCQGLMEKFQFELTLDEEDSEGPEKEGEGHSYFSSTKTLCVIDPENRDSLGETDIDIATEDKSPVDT
# Sequence of Lysosomal acid glucosylceramidase (Homo sapiens) (P04062 whole entry, looked up): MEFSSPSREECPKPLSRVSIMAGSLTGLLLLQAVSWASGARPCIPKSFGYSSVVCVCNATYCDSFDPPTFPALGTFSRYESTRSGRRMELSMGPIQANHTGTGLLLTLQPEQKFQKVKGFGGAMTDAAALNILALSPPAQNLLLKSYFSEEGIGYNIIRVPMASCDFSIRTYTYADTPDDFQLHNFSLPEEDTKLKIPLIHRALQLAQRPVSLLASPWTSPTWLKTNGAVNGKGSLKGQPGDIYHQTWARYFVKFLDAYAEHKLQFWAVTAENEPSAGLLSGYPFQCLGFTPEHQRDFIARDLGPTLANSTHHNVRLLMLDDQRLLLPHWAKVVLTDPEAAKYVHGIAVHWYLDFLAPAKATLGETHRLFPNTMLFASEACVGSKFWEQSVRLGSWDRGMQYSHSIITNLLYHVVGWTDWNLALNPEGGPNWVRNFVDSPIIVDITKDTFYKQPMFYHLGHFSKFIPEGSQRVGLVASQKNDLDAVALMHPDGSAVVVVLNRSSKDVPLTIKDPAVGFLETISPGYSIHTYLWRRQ
# Sequence of Glucocorticoid receptor (Homo sapiens) (P04150 whole entry, looked up, the tested form may be a part): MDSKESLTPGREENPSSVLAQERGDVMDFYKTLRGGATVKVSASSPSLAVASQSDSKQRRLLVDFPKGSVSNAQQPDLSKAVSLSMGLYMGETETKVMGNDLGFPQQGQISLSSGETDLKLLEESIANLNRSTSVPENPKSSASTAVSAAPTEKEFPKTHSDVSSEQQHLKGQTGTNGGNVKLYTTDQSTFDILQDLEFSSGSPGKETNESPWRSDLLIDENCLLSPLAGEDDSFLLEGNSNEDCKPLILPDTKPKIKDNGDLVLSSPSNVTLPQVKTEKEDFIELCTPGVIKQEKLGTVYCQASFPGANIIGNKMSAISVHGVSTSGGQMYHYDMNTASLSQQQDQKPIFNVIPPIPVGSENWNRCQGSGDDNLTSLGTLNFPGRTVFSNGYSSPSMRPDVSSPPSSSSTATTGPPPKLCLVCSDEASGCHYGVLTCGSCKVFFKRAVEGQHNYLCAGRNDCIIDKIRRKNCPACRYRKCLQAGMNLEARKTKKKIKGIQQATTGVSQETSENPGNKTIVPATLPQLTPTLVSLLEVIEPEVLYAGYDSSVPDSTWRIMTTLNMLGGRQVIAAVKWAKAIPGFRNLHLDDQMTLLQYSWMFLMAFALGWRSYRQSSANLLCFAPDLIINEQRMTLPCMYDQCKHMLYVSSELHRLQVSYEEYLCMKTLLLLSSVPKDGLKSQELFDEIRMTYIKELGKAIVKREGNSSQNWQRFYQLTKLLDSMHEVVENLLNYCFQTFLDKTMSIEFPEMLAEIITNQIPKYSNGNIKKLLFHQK
# Sequence of Cytochrome P450 3A4 (Homo sapiens) (P08684 whole entry, looked up): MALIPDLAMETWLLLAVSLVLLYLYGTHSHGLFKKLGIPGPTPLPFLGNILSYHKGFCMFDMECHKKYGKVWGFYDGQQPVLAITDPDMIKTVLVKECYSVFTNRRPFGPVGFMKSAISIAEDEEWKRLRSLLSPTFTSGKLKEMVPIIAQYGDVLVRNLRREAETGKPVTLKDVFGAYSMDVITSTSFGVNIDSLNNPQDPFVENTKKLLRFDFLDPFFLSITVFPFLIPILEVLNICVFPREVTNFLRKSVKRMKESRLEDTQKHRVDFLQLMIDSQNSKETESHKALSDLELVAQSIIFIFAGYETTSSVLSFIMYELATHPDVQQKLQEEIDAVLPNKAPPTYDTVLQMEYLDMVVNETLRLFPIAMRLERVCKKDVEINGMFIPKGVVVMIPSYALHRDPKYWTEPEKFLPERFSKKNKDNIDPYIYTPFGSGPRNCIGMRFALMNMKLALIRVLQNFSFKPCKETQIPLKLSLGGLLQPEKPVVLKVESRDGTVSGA
# Sequence of Cytochrome P450 1A2 (Homo sapiens) (P05177 whole entry, looked up): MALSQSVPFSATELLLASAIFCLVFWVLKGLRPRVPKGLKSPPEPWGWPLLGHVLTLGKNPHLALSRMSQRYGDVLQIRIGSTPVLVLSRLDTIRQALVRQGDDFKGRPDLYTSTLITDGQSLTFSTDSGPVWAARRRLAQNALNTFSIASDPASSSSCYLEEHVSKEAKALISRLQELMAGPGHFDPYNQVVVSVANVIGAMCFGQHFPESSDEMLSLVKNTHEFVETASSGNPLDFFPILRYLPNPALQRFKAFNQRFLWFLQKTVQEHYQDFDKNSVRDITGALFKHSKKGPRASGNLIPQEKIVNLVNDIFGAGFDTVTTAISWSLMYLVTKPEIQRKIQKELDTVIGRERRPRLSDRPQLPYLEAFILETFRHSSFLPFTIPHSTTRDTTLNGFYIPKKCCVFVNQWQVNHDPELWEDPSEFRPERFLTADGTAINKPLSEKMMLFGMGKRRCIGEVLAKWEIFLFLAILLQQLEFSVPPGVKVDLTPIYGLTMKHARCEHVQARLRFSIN
# Sequence of Ubiquitin carboxyl-terminal hydrolase 1 (Homo sapiens) (O94782 whole entry, looked up): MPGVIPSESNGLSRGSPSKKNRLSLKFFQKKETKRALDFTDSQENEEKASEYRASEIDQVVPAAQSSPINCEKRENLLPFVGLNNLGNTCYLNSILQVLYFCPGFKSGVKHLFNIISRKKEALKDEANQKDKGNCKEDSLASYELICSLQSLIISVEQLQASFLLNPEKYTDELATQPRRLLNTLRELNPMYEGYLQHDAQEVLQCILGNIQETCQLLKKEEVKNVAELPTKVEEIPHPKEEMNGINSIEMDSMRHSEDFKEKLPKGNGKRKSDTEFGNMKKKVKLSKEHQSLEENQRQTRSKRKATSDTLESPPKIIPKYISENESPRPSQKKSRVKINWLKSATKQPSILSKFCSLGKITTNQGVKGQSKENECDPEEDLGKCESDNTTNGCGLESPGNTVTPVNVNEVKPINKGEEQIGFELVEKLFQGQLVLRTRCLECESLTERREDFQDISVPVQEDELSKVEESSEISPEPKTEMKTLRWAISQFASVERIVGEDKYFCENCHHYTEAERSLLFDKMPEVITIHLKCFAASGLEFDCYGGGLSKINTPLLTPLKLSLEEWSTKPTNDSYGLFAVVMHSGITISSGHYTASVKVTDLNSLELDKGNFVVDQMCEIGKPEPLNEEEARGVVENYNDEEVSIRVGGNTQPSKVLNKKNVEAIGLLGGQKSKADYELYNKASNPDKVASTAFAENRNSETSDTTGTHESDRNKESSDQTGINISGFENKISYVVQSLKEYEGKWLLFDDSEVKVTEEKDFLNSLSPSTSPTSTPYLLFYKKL
# Sequence of Cytochrome P450 2C19 (Homo sapiens) (P33261 whole entry, looked up): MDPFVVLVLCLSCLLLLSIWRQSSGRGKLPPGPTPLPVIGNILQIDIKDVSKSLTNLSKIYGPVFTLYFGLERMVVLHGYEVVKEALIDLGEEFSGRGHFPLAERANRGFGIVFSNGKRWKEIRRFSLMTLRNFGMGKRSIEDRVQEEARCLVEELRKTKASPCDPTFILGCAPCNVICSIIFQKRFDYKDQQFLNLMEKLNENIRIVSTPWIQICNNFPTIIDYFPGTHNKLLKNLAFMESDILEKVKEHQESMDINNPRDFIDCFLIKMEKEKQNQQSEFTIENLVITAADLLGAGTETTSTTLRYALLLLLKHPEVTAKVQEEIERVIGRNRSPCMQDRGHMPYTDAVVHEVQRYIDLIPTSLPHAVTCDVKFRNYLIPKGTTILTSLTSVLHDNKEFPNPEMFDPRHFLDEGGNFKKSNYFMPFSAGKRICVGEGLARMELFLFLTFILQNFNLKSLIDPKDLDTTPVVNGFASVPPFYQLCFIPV
# Sequence of Cytochrome P450 2C9 (Homo sapiens) (P11712 whole entry, looked up): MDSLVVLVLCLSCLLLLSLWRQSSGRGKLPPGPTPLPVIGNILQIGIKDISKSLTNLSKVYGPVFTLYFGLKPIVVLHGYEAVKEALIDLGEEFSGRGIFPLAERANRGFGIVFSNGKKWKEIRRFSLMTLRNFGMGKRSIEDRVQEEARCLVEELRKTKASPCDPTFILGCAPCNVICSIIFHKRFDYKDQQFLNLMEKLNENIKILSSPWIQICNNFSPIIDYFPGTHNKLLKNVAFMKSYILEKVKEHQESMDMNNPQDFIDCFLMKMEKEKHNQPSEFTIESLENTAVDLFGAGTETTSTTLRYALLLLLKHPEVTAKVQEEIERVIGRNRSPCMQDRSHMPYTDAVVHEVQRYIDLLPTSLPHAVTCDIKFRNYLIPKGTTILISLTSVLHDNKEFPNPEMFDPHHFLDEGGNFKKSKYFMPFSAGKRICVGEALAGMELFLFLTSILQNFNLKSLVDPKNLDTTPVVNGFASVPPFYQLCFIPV
structure (smiles),measurement,setting,value
Cc1ccccc1-c1nc(NCc2cccnc2)c2ccccc2n1,"activity change, negative = inhibition",[1],-6.01% (inactive)
same,Potency,[2],0.501 µM (active)
same,"activity change, negative = inhibition",[3],-1.21% (inactive)
same,"activity, negative = inhibition",[4],3.29% (inactive)
same,Potency,[5],> 46 µM (inactive)
same,Potency,[6],> 46 µM (inactive)
same,Potency,[7],inactive
same,Potency,[8],0.501 µM (active)
same,Potency,[9],inactive
same,Potency,[10],inactive
same,outcome,[11],inactive
same,"activity change, negative = inhibition",[12],1.87% (inactive)
same,max response,[12]; [20],-7.11%
same,max response,[12]; [21],-4.19%
same,Potency,[13],28.2 µM (active)
same,outcome,[14],inactive
N#Cc1cccc(-c2ccc3ncnc(NCc4cccnc4)c3c2)c1,Potency,[15],> 11.4 µM (inactive)
same,"activity change, negative = inhibition",[3],21.6% (inactive)
same,"activity, negative = inhibition",[4],-12.3% (inactive)
same,Potency,[5],> 46 µM (inactive)
same,Potency,[6],> 46 µM (inactive)
same,Potency,[7],inactive
same,Potency,[16],inactive
same,Potency,[10],inactive
same,outcome,[11],inactive
same,"activity change, negative = inhibition",[12],7.68% (inactive)
same,max response,[12]; [20],12%
same,max response,[12]; [21],20.4%
same,outcome,[14],inactive
FC(F)(F)c1ccccc1-c1nccc(NCc2ccccc2)n1,"activity change, negative = inhibition",[1],-1.94% (inactive)
same,Potency,[2],12.6 µM (active)
same,"activity change, negative = inhibition",[3],-3.71% (inactive)
same,"activity, negative = inhibition",[4],-13.7% (inactive)
same,Potency,[5],> 46 µM (inactive)
same,Potency,[6],> 46 µM (inactive)
same,Potency,[7],inactive
same,Potency,[9],inactive
same,Potency,[17],6.31 µM (active)
same,Potency,[10],inactive
same,outcome,[11],inactive
same,"activity change, negative = inhibition",[12],6.15% (inactive)
same,max response,[12]; [20],0.814%
same,max response,[12]; [21],5.46%
same,Potency,[13],6.31 µM (active)
same,outcome,[14],inactive
CC(=O)N1CCC2(CC1)CN(Cc1ccc(C#N)cc1)C2,Potency,[15],> 11.4 µM (inactive)
same,"activity change, negative = inhibition",[3],0.883% (inactive)
same,Potency,[6],> 46 µM (inactive)
same,Potency,[7],inactive
same,Potency,[16],inactive
same,"activity change, negative = inhibition",[12],-1.35% (inactive)
same,max response,[12]; [20],-0.767%
same,max response,[12]; [21],-0.217%
same,outcome,[14],inactive
CC(C)CN1CCC2(CC1)CCN(C(=O)c1ccco1)CC2,Potency,[15],> 11.4 µM (inactive)
same,"activity, negative = inhibition",[4],-2.71% (inactive)
same,Potency,[6],> 46 µM (inactive)
same,Potency,[7],inactive
same,Potency,[16],inactive
same,"activity change, negative = inhibition",[12],-0.991% (inactive)
same,max response,[12]; [20],-0.576%
same,max response,[12]; [21],1.45%
same,outcome,[14],inactive
Cc1cnc(CNc2ncnc3ccc(-c4ccccc4CN(C)C)cc23)cn1,"activity change, negative = inhibition",[1],16.4% (inactive)
same,Potency,[2],inactive
same,"activity change, negative = inhibition",[3],-29.4% (inactive)
same,"activity, negative = inhibition",[4],11.7% (inactive)
same,Potency,[5],> 46 µM (inactive)
same,Potency,[6],> 46 µM (inactive)
same,Potency,[16],inactive
same,"activity change, negative = inhibition",[18],39% [at 2.29 µM] (inactive)
same,Potency,[19],2.51 µM (active)
same,Potency,[10],inactive
same,outcome,[11],inactive
same,"activity change, negative = inhibition",[12],9.03% (inactive)
same,max response,[12]; [20],5.18%
same,max response,[12]; [21],15.6%
same,Potency,[13],inactive
same,outcome,[14],inactive
